# Screening data (PubChem)
# The list is not random: actives were taken first. Their share in the collection is about 18%.
# IL-1B inflam inh: qHTS for Inhibitors of Inflammasome Signaling: IL-1-beta AlphaLISA Primary Screen | THP-1 LPS/ATP IL-1B secretion, AlphaLISA, 16 h; hits give low values | activity change, % at 57.5 µM | hit rate 4.7% among 360,000 | AID 743279, 2014; in the data active means activity change below about -50%; inconclusive means mostly about -30% to -49%
#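 Secreted IL-1B measured by AlphaLISA bead assay after 16 h compound exposure of THP-1 cells; compounds (final up to 57.5 uM) added 1 h before LPS (250 ng/mL) and ATP (1.25 mM) stimulation; lower signal means less secretion.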
# TDP1 cell CPT: qHTS for Inhibitors of human tyrosyl-DNA phosphodiesterase 1 (TDP1): qHTS in cells in presence of CPT | chicken DT40 Tdp1-/-;hTDP1 cells + 20 nM CPT, ATP luminescence, 48 h | Potency, µM (titrated, usually from 46.2 µM), usual class: inhibitors | hit rate 12% among 420,000 | AID 686979, 2013; further: nearly all actives have a fitted effect of over 55% in size
#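 Chicken DT40 Tdp1-/- cells complemented with human TDP1, 400 cells/well, exposed to compounds plus 20 nM camptothecin for at least 48 h at 37 C; viability read as ATP content by CellTiter-Glo luminescence.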
# Gal4-VP16 FLuc: VP16 counterscreen qHTS for inhibitors of ROR gamma transcriptional activity; hit rate 3.5% among 310,000; Drosophila S2 Gal4-VP16 UAS-luciferase, luminescence, 20 h; Potency, µM (doses to about 53.6 µM), hits mostly inhibitors; AID 2546, 2010;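 further: Gal4-VP16 expression switched on by copper sulfate through the metallothionein promoter; nearly all actives have a fitted effect of over 50% in size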
# RORgamma inh: qHTS for inhibitors of ROR gamma transcriptional activity; Nuclear receptor ROR-gamma (Mus musculus), P51450; Drosophila S2 Gal4-RORgamma UAS-luciferase reporter, 20 h; Potency, µM (highest dose often 53.6 µM), hits mostly inhibitors; hit rate 5.4% among 310,000; further: nearly all actives have a fitted effect of over 60% in size
# Target sequence (P51450 whole entry, looked up, the tested form may be a part): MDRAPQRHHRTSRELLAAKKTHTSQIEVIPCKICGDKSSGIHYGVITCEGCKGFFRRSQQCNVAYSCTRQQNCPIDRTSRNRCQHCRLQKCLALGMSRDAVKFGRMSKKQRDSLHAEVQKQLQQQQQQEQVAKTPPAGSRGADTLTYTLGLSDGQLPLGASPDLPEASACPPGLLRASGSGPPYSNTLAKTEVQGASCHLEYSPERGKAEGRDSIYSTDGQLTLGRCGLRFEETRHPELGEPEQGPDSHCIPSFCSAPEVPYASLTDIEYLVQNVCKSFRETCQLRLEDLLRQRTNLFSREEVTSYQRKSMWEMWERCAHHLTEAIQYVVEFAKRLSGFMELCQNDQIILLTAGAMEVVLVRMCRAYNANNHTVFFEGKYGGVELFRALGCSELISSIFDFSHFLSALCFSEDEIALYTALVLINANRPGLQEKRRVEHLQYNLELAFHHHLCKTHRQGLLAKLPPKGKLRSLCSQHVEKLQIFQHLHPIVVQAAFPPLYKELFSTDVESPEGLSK
#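 In this cell-based reporter format, copper sulfate (700 uM final) drives Gal4–ROR gamma fusion expression from a metallothionein promoter in Drosophila Schneider cells; compounds preincubated 1 hr, reporter read after 20 hr at ambient temperature.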
# TDP1 cell noCPT: qHTS for Inhibitors of human tyrosyl-DNA phosphodiesterase 1 (TDP1): qHTS in cells in absence of CPT | DT40 Tdp1-/- hTDP1 cells, no CPT, ATP luminescence, 48 h | Potency, µM (doses to about 46.2 µM), most hits filed as inhibitors | hit rate 15% among 420,000 | AID 686978, 2013; further: nearly all actives have a fitted effect of over 55% in size
#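 Growth of hTDP1-complemented DT40 Tdp1-knockout cells is measured by ATP luminescence after at least 48 hr compound exposure at 37 °C, with DMSO substituting for the 20 nM CPT used in the parallel screen.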
# LDHA block: qHTS assay for inhibitors of human lactate dehydrogenase; purified LDHA, NADH/diaphorase-resazurin fluorescence; hits give low values; activity change, % (values are at about 110 or 230 µM); AID 1347041, 2019; L-lactate dehydrogenase A chain (Homo sapiens), P00338; hit rate 0.15% among 480,000; in the data active means activity change below about -30%; inconclusive means mostly about -25% to -30%
#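 Human LDH5 at 2 nM final in Tris HCl pH 7.4 with 0.06 mM NADH and 0.2 mM pyruvate, reacted 5 minutes at room temperature. Remaining NADH coupled via diaphorase/resazurin; resorufin fluorescence read at 0 and 20 minutes, normalized to enzyme-free and DMSO wells.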
# Numbers stand for hits; 0 = inactive; ? = inconclusive; - = no result shown; [ ] = remark or other dose. Unless noted, the call rests on the fitted dose curve; in most records, active means well fitted curve in the direction sought with a large enough effect; inconclusive means small, poorly fitted or top-dose-only effect, or another doubt; inactive means no such curve, though single readings can be large; an effect the other way counts as inactive or inconclusive.
SMILES,IL-1B inflam inh,TDP1 cell CPT,Gal4-VP16 FLuc,RORgamma inh,TDP1 cell noCPT,LDHA block
Cc1cc2nc(C3CCN(Cc4nnnn4Cc4cccs4)CC3)[nH]c2cc1C,0,3.5µM,0,0,6.3µM,0
CN(c1ccccc1)S(=O)(=O)c1cccc(C(=O)NCC(=O)Nc2ccc(F)c(F)c2F)c1,0,?,-,-,16.4µM,0
CC(C)(C)c1ccc(OCC(=O)N(Cc2nc3ccccc3c(=O)[nH]2)CC2CCCO2)cc1 (configuration not stated),-,-,-,-,-,0
CCOC(=O)c1sc2cccc(F)c2c1COC(=O)c1cc(C)oc1C,-,-,-,-,-,0
Cn1nnnc1SCCNCc1ccccc1OCc1ccccc1F,-,18.4µM,-,-,?,0
O=C(Nc1cccc(C(F)(F)F)c1)C1CCCCC1,0,0,0,0,?,0
Cc1c(Cl)cccc1NC(=S)Nn1cnnc1,?,0,0,?,0,0
Cc1ccc(C(=O)NC(=S)Nc2ccc(Oc3ccc(Cl)cc3)cc2)cc1,0,?,?,0.89µM,21µM,0
CCCc1ccc(C(=O)NNc2cc(Cl)ccc2Cl)cc1,?,?,0,0,23µM,0
Cc1ccc(NC(=S)NCc2ccc(Cl)cc2)c(OC(F)F)c1,0,?,5µM,6.3µM,?,0
CCN(c1cccc(C)c1)S(=O)(=O)c1ccc2c(c1)CCCN2C(C)=O,0,0,0,0,?,0
CC(C)(C)OC(=O)N1CCC(c2c(C(=O)N3CCN(c4ncccn4)CC3)cnn2-c2ccc(F)cc2F)CC1,-,?,-,-,?,0
COc1cc(OC)c(OC)cc1/C=C(/C#N)c1nc2ccccc2[nH]1,-,-,-,-,-,0
CCOc1nc2ccccc2nc1N1CCC(C(=O)Nc2ccc(Cl)cc2C)CC1,-,-,-,-,-,0
COc1ccc(-c2noc(N3CCC(C(=O)N4CCN(c5ccccc5F)CC4)CC3)n2)cc1,-,?,-,-,5.17µM,0
COc1ccc(CCNC(=O)C2(C)CCC(=O)N2CCC(C)C)cc1OC (configuration not stated),0,0,0,0,0,0
COc1ccc(N2CCN(C(=O)c3cccc(NC(=O)c4nsc5ccccc45)c3)CC2)cc1,-,14.6µM,-,-,11.6µM,0
O=C(C1CCC1)N1CCc2cc(S(=O)(=O)N3CCCCC3)ccc21,0,?,0,0,?,0
CSCCC(C(=O)NC(C)(C)C)n1c(-c2ccc3c(c2)OCO3)nc2ccccc21 (configuration not stated),0,23µM,-,-,21µM,0
COc1ccc(C2(CNC(=O)c3cc(OC)c(OC)c(OC)c3)CCCC2)cc1OC,0,?,-,-,?,0
CCOc1ccc(CCNC(=O)Cn2c(-c3cccs3)cc3cc(F)ccc32)cc1OCC,-,12µM,-,-,13µM,0
CCN1C(=O)/C(=C/C=C2/Sc3ccc4ccccc4c3N2CCO)SC1=S,0,?,0,0,?,0
CCOC(=O)c1ccc2nc(Nc3nc4ccc(F)cc4s3)sc2c1,0,0,0,0.79µM,?,0
Cc1ccc(-n2nc(C)c3c(C)cc(=O)n(CC(=O)N4CCCc5ccccc54)c32)cc1,-,0,-,-,0,0
N=c1c2c3c(sc2nc2n1CCCCC2)CCCCC3,0,23.1µM,0,0,11.6µM,0
SMILES,IL-1B inflam inh,TDP1 cell CPT,Gal4-VP16 FLuc,RORgamma inh,TDP1 cell noCPT,LDHA block
O=C(NC1CCCC(C(F)(F)F)C1)C1CCCCC1 (configuration not stated),-,-,-,-,-,0
CCn1c(SCC(=O)Nc2nc3ccccc3s2)nc2c(c1=O)SC(C)C2 (configuration not stated),?,0.731µM,0,?,23.1µM,0
CCOC(=O)COc1cccc2c(=O)n(CC(N)=O)ccc12,-57.9,0,0,0,0,0
CC1CC(C)CN(CC(=O)N2CCCc3c2c(=O)oc2ccc(OCc4ccccc4)cc32)C1 (configuration not stated),0,20.6µM,0,0,11.6µM,0
O=C1/C(=C\c2ccccc2)SC(=S)N1CCC(=O)N1CCCCC1CCO (configuration not stated),?,?,0,0,?,0
CC(C)Cn1c(=O)[nH]c(=O)c2c(C(=O)O)cc(C3CC3)nc21,-,-,-,-,-,0
COc1ccc(OC)c(NC(=O)c2cc(-c3ccc(F)cc3OC(C)C)n[nH]2)c1,0,16.4µM,-,-,20.6µM,0
CCOC(=O)C1=C(C)Nc2ncnn2C1c1cc(Br)ccc1F (configuration not stated),0,?,?,0,26µM,0
CCCOc1cccc(C(=O)NC(=S)Nc2ccc(N3CCN(C)CC3)cc2)c1,0,?,0[10 µM],0,?,0
COc1cccc(CN2CCC2(C)C(=O)Nc2ccc(Cl)c(Cl)c2)c1F (configuration not stated),0,21µM,-,-,?,0
CCCOC(=O)c1ccc(Nc2nc3ccccc3nc2NS(=O)(=O)c2cccc(C)c2)cc1,-,-,-,-,-,0
C=CCNc1nc(Nc2ccc([N+](=O)[O-])cc2)nc(N2CCCC2)n1,-62.8,14.6µM,0,0.891µM,?,0
Cc1nnc(C)c2c(C)n(-c3cccc4cccnc34)c(C)c12,-,-,0,0,-,-
COc1ccc(NC(=S)NC(=O)/C=C/c2cccs2)cc1,0,?,?,3.5µM,?,0
FC(F)(F)c1cc(NC(=S)Nc2ccc3ccccc3c2)cc(C(F)(F)F)c1,-,-,14µM,?,-,-
Cc1nn(-c2ccc3nnc(C)n3n2)c2c1C(c1cccc(OC(F)F)c1)CC(=O)N2 (configuration not stated),-,-,-,-,-,0
Cc1c(C(=O)NCc2ccc(Cl)cc2)sc2nc3n(c(=O)c12)CCCC3,-,?,-,-,16.4µM,0
CC(=O)N1CCN(c2ccc(Oc3ccc([N+](=O)[O-])c(C(F)(F)F)c3)cc2)CC1,-83,12µM,7.1µM,?,2.9µM,0
NC(=S)NC(=O)/C=C/c1ccccc1,-96,0,?,7.9µM,?,0
O=C(NCc1ccccn1)c1cc(-c2ccc(Br)cc2)nc2ccccc12,0,?,0,0,13µM,0
N#Cc1c(Cl)nc(N/N=C/c2ccc([N+](=O)[O-])cc2)c(Cl)c1Cl,-,-,-,-,-,0
CCOC(=O)CSCC(NC(=O)OC(C)(C)C)C(=O)OCC (configuration not stated),0,0,?,7.1µM,0,0
CCN(C(=O)c1ccc2c(c1)N(Cc1cccc(Cl)c1)C(=O)c1ccccc1S2=O)c1ccccc1 (configuration not stated),-,?,-,-,16µM,0
O=S(CCCOc1ccc(F)cc1)Cc1ccccc1 (configuration not stated),-,-,-,-,-,0
Cc1ccc(S(=O)(=O)N2CCCc3cc(NS(=O)(=O)c4ccc(F)cc4)ccc32)cc1,-,?,-,-,18µM,0
